From PubChem BioAssay (NCI) come the findings set out here.

The panel holds about 79,000 compounds, 15% with a hit somewhere; the sample as a whole holds those more often. Unmarked numbers belong to inactive results. Active and inactive are the calls of the source. Cut-off read from the data, not from the text of the source: active = growth inhibition above about 70%; inactive = the rest.

The nature of assay [1]: NCI Yeast Anticancer Drug Screen. Data for the rad50 strain (AID 155).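 Note: 0% = growth of vehicle-only cultures of the same strain.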 The note with it: S. cerevisiae rad50 strain growth inhibition, hits give high values. The gist of the method: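 Cells are treated with compound, grown, and their growth is then scored against vehicle-only cultures of the same repair-deficient yeast strain.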
Assay [2] is described as follows: NCI Yeast Anticancer Drug Screen. Data for the mec2-1 strain (AID 157). The conditions noted are these: S. cerevisiae mec2-1 strain, hits give high values. The gist of the method: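 Compounds were applied to mec2-1 yeast cells. Their growth was then compared with that of vehicle-treated cultures to give growth inhibition.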
A short description of assay [3]: NCI Yeast Anticancer Drug Screen. Data for the sgs1 mgt1 strain (AID 161).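 Note: 0% = growth of cultures given vehicle only.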 The conditions noted are these: S. cerevisiae sgs1 mgt1 strain, hits give high values. The gist of the method:
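Percent growth inhibition was derived by comparing compound-exposed mutant yeast with vehicle-exposed cultures. The strain carries alterations in DNA damage repair.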

Assay [4] is described as follows: NCI Yeast Anticancer Drug Screen. Data for the cln2 rad14 strain (AID 165).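 Note: 0% = growth equal to vehicle treated cultures.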 The note with it: S. cerevisiae cln2 rad14 strain, hits give high values. The gist of the method:
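Strain: cln2 rad14 yeast, altered in cell cycle control and DNA damage repair. Read-out: growth inhibition vs vehicle.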

A short description of assay [5]: NCI Yeast Anticancer Drug Screen. Data for the bub3 strain (AID 167). The conditions noted are these: S. cerevisiae bub3 mutant strain, hits give high values. The gist of the method: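 Part of a panel of yeast mutants defective in DNA damage repair or cell cycle regulation. Each strain is grown with compound, and inhibition is calculated relative to solvent-treated cultures.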

Assay [6] in a line: NCI Yeast Anticancer Drug Screen. Data for the mlh1 rad18 strain (AID 175). The note with it: S. cerevisiae mlh1 rad18 strain growth inhibition, hits give high values. The gist of the method: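 A repair-deficient yeast strain is exposed to test compound, and growth is scored relative to vehicle-treated controls.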
Setting [7] is: at 5.0 µM (retest, dose inferred, filed as 0.5).
Where [8] appears, read: at 50.0 µM (retest, dose inferred, filed as 5.0).

For `O=C1C=CC(=O)C(Br)C1Br` (configuration not stated), the growth inhibition in assay [1] (setting [7]) was -20%; in assay [1] (setting [8]) it was 34%; in assay [1] (at 50.0 µM), 26.1%; in assay [2] (setting [7]), -8%; in assay [2] (setting [8]), 57%; in assay [2] (at 50.0 µM), 35.3%. The growth inhibition in assay [3] (setting [7]) is -7%; in assay [3] (setting [8]) it was 66%; in assay [3] (at 50.0 µM), 46.3%; in assay [4] (setting [7]) it was 2%; in assay [4] (setting [8]), 10%; in assay [4] (at 50.0 µM), 19.1%. Moreover, the growth inhibition in assay [5] (setting [7]) was -1%; in assay [5] (setting [8]), 52%; in assay [5] (at 50.0 µM), 71.2% (active); in assay [6] (setting [7]), 35%; in assay [6] (setting [8]), 57%; in assay [6] (at 50.0 µM), 66.2%.
On to `CN(C)CCBr`, for which the growth inhibition in assay [1] (setting [7]) was 86% (active); in assay [1] (setting [8]), 95% (active); in assay [1] (at 50.0 µM), 38%; in assay [2] (setting [7]), 16%; in assay [2] (setting [8]), 92% (active); in assay [2] (at 50.0 µM), 88.1% (active). Besides, the growth inhibition in assay [3] (setting [7]) was 61%; in assay [3] (setting [8]), 94% (active); in assay [3] (at 50.0 µM) it was 92.9% (active); in assay [4] (setting [7]), -1%; in assay [4] (setting [8]), 84% (active); in assay [4] (at 50.0 µM) it was 64.2%. The growth inhibition was -10% in assay [5] (setting [7]); 81% (active) in assay [5] (setting [8]); 55.6% in assay [5] (at 50.0 µM); 49% in assay [6] (setting [7]); 95% (active) in assay [6] (setting [8]); 96.7% (active) in assay [6] (at 50.0 µM).
Regarding `CCC[CH2][Sn]1([CH2]CCC)[O]c2ccccc2[O]1`, the growth inhibition was 9% in assay [1] (setting [7]); 95% (active) in assay [1] (setting [8]); 89% (active) in assay [1] (at 50.0 µM); 23% in assay [2] (setting [7]); 94% (active) in assay [2] (setting [8]); 90.8% (active) in assay [2] (at 50.0 µM). In addition, the growth inhibition is 13% in assay [3] (setting [7]); 94% (active) in assay [3] (setting [8]); 90.5% (active) in assay [3] (at 50.0 µM); 0% in assay [4] (setting [7]); 92% (active) in assay [4] (setting [8]); 83.8% (active) in assay [4] (at 50.0 µM). The growth inhibition is 35% in assay [5] (setting [7]); 95% (active) in assay [5] (setting [8]); 89.4% (active) in assay [5] (at 50.0 µM); 11% in assay [6] (setting [7]); 96% (active) in assay [6] (setting [8]); 89.1% (active) in assay [6] (at 50.0 µM).
For the compound `Cc1c2ccncc2c(CN(CCCl)CCCl)c2c3ccccc3n(C)c12`, the growth inhibition in assay [1] (setting [7]) is 10%; in assay [1] (setting [8]), 98% (active); in assay [1] (at 50.0 µM), 90.3% (active); in assay [2] (setting [7]), 17%; in assay [2] (setting [8]), 99% (active); in assay [2] (at 50.0 µM), 88.5% (active). In addition, the growth inhibition in assay [3] (setting [7]) was -25%; in assay [3] (setting [8]), 86% (active); in assay [3] (at 50.0 µM) it was 85.2% (active); in assay [4] (setting [7]) it was 6%; in assay [4] (setting [8]), 96% (active); in assay [4] (at 50.0 µM), 88.2% (active). The growth inhibition in assay [5] (setting [7]) is -10%; in assay [5] (setting [8]) it was 80% (active); in assay [5] (at 50.0 µM), 82.1% (active); in assay [6] (setting [7]) it was 24%; in assay [6] (setting [8]), 99% (active); in assay [6] (at 50.0 µM), 91.8% (active).
As for `CCCNC1=C(C)C(=O)C2=C(C1=O)[C@H](COC(N)=O)[C@]1(OC)[C@@H]3N[C@@H]3CN21`, the growth inhibition in assay [1] (setting [7]) is 15%; in assay [1] (setting [8]), 66%; in assay [1] (at 50.0 µM), 36.8%; in assay [2] (setting [7]), 15%; in assay [2] (setting [8]), 76% (active); in assay [2] (at 50.0 µM), 38.9%. Moreover, the growth inhibition in assay [3] (setting [7]) is 11%; in assay [3] (setting [8]), 64%; in assay [3] (at 50.0 µM), 39.6%; in assay [4] (setting [7]), 5%; in assay [4] (setting [8]) it was 79% (active); in assay [4] (at 50.0 µM), 51.7%. In addition, the growth inhibition is 2% in assay [5] (setting [7]); 37% in assay [5] (setting [8]); 9.7% in assay [5] (at 50.0 µM); 47% in assay [6] (setting [7]); 93% (active) in assay [6] (setting [8]); 79.8% (active) in assay [6] (at 50.0 µM).
For `NCCNCCNCCNCCN` (tested in a mixture with another compound), the growth inhibition in assay [1] (setting [7]) is 0%; in assay [1] (setting [8]), 1%; in assay [1] (at 50.0 µM) it was 90.3% (active); in assay [2] (setting [7]), -35%; in assay [2] (setting [8]), 0%; in assay [2] (at 50.0 µM), 25.8%. In addition, the growth inhibition was 0% in assay [3] (setting [7]); 2% in assay [3] (setting [8]); 52.9% in assay [3] (at 50.0 µM); 2% in assay [4] (setting [7]); 4% in assay [4] (setting [8]); 35.8% in assay [4] (at 50.0 µM). Besides, the growth inhibition in assay [5] (setting [7]) was -1%; in assay [5] (setting [8]) it was -5%; in assay [5] (at 50.0 µM) it was 80% (active); in assay [6] (setting [7]), 0%; in assay [6] (setting [8]) it was 2%; in assay [6] (at 50.0 µM), 62.5%.
For the compound `Nc1ccccc1O.O.O=C(O)C1[O][Sb][O]C1C(=O)O` (configuration not stated), the growth inhibition is 19% in assay [1] (setting [7]); 33% in assay [1] (setting [8]); 55.5% in assay [1] (at 50.0 µM); 26% in assay [2] (setting [7]); 23% in assay [2] (setting [8]); 53.5% in assay [2] (at 50.0 µM). Also, the growth inhibition in assay [3] (setting [7]) is 12%; in assay [3] (setting [8]), 25%; in assay [3] (at 50.0 µM), 27.2%; in assay [4] (setting [7]), 10%; in assay [4] (setting [8]), 20%; in assay [4] (at 50.0 µM), 33.3%. Further, the growth inhibition was 37% in assay [5] (setting [7]); 61% in assay [5] (setting [8]); 82.4% (active) in assay [5] (at 50.0 µM); 37% in assay [6] (setting [7]); 55% in assay [6] (setting [8]); 59.4% in assay [6] (at 50.0 µM).
As to `CCOP(=O)(OCC)C(O)c1ccccc1Cl` (configuration not stated), the growth inhibition in assay [1] (setting [7]) was 7%; in assay [1] (setting [8]), 4%; in assay [1] (at 50.0 µM), 38.4%; in assay [2] (setting [7]), 7%; in assay [2] (setting [8]), 4%; in assay [2] (at 50.0 µM), -4.1%. The growth inhibition in assay [3] (setting [7]) is 3%; in assay [3] (setting [8]), 17%; in assay [3] (at 50.0 µM), 9.15%; in assay [4] (setting [7]), -5%; in assay [4] (setting [8]), 1%; in assay [4] (at 50.0 µM), 35.5%. Further, the growth inhibition in assay [5] (setting [7]) was -5%; in assay [5] (setting [8]), -6%; in assay [5] (at 50.0 µM), 17.2%; in assay [6] (setting [7]) it was 7%; in assay [6] (setting [8]), 22%; in assay [6] (at 50.0 µM), 2.9%.
As for `C1=C(/C=C2\CCCc3c(-c4ccccc4)cc(-c4ccccc4)[o+]c32)CCC/C1=C\C1=C2OC(c3ccccc3)=CC(c3ccccc3)=C2CCC1`, the growth inhibition was -11% in assay [1] (setting [7]); 14% in assay [1] (setting [8]); 36.6% in assay [1] (at 50.0 µM); 3% in assay [2] (setting [7]); 2% in assay [2] (setting [8]); 52.8% in assay [2] (at 50.0 µM). Also, the growth inhibition is 4% in assay [3] (setting [7]); -8% in assay [3] (setting [8]); 66.6% in assay [3] (at 50.0 µM); 18% in assay [4] (setting [7]); 25% in assay [4] (setting [8]); 40.9% in assay [4] (at 50.0 µM). The growth inhibition in assay [5] (setting [7]) is 10%; in assay [5] (setting [8]) it was 30%; in assay [5] (at 50.0 µM), 71.2% (active); in assay [6] (setting [7]), 3%; in assay [6] (setting [8]), 35%; in assay [6] (at 50.0 µM), 31.9%.
